Measured values taken from the OligoGym collection.

Target: SELO
Assay: pooled miR-30 sensor sort-seq; sequence = guide strand
Conditions: shRNA
Further: reference of the scale not given here.

| Sequence | sensor-assay potency score (higher = more potent) |
| --- | --- |
| TTCGCTGCATAGAAACTCCCGG | 0.0168 |
| TTTCTCTGCACGCTGTCGCTGG | -0.303 |
| TTGTCGGTGTTGAGCACGCCGT | -1.37 |
| TTTGGGATTACCATCATAGAAC | -1.22 |
| TCGCTGCATAGAAACTCCCGGA | -0.819 |
| AACACGTCGCGCACCACCGTGG | -0.914 |
| TTGCCGCTGAAGAACAGCGCGG | -1.34 |

Target: SEMA3B
Assay: as above
Conditions: shRNA

| Sequence | sensor-assay potency score (higher = more potent) |
| --- | --- |
| TTGCATGCTGGTGACAGCGGCC | -0.767 |
| TCTCCGGAGCACAACGTGCTGG | -0.802 |
| ATGCTGTACACGCACACCGCAG | -1.8 |
| TTGTGTTCCAGCAGCGCGGGAC | -0.691 |
| TTGGTGGAACTGAAGGTGCCAA | -0.717 |
| TACCTTGACAAACTTGGGCTCA | -0.131 |
| TTGGAAGAAATTTGCATGCTGG | 0.12 |
| TAGATTTTGTCGTCGTCTGGGT | 0.074 |
| TACTTTAGTACAGTCGGCCTGC | 0.558 |
| AACTGGATGACATCGTCTGGGA | -0.898 |
| TCACACTCCAGAAAGGCGCTGC | 0.144 |
| TTCAGGAACGTCGTCCACTTGT | -0.531 |

Target: SEMA5A
Assay: as above
Conditions: shRNA

| Sequence | sensor-assay potency score (higher = more potent) |
| --- | --- |
| TCTTCCAGCAAACAGCTGCTTG | -1.24 |
| ATTAGAGTCAAACACACACGGC | -0.728 |
| TATCGTTCTTGCACACCCGGGC | -0.125 |
| TTCTTCGCTCTGAACTCCCGTA | -0.152 |
| TTAGAGTCAAACACACACGGCC | -0.151 |
| ATCTCTTCCAGCAAACAGCTGC | -0.82 |
| TTATGAAATATTATGGACCTAT | -0.515 |
| TTTCGATTCTCTGTCTTCCCAC | 0.0611 |
| TTGCAGTATCTTTCCTCGCGGT | -0.492 |
| TTGAAGACGCACACAGCTGAGG | -0.713 |
| ATATCGTTCTTGCACACCCGGG | -1.15 |
| TAGAACAGTACCGCATTTCGAT | -0.368 |

Target: SEMA6D
Assay: as above
Conditions: shRNA

| Sequence | sensor-assay potency score (higher = more potent) |
| --- | --- |
| TATTCTAAGGTACTCAACCTGT | -0.752 |
| TTTTTTTTGACATTTGTGCAAG | -0.63 |
| TTGGGTGGTAGCTCTTTCCGAC | -0.271 |
| TTTTACATGATCCATAACGCTC | -0.732 |
| TACTTTTTCAATGTCATCCATG | -0.449 |
| TTGATTTGTATTATGTCTGTAA | 0.267 |
| TACTGTATAAACTTGATCCCTG | 0.49 |
| TATGTCTGTAATAGACTGCAGA | -0.657 |
| TAATAGACTGCAGAACATCAAA | -1.03 |
